{
  "source": "PubChem BioAssay (NCATS)",
  "note": "The source made the active and inactive calls. The call rests on the fitted dose curve; in most records, active means well fitted inhibition curve with a large enough effect; inconclusive means small, poorly fitted or top-dose-only effect; inactive means no such curve, though single readings can be large or run the other way. Residues, ends and D or L forms follow the SMILES beside them. *: point of attachment. Cbz = O=C(OCc1ccccc1)*",
  "data": [
    {"assay": "qHTS assay for measurement of the activity of small molecule inhibitors on Zika virus induced Caspase-3 activity in human astrocytoma cells (AID 1224859)", "settings": "SNB-19 ZIKV-induced caspase-3/7, luminescence, 6 h; series mostly up to 45.7 µM; activity change, negative = inhibition: at the top concentration", "text": "National Center for Advancing Translational Sciences [NCATS]\nJohns Hopkins University School of Medicine\nIncrease in the Caspase-3 activity indicates an activation of apoptosis cell death pathway caused by Zika virus infection in certain types of neuronal cells including human neural progenitor cells (hNPCs), astrocytes, and astrocytoma cell line (SNB-19). This cell-based caspase-3 activity assay measures the increased caspase-3 activity in the astrocytoma cell line (SNB-19) after a 6-hour Zika virus infection with a luminescence readout. A decrease in the luminescence signal in this assay by small molecule treatment indicates an inhibitory effect of that small molecule on the Zika virus induced caspase-3 activity that may correlate with its effect on reduction of Zika virus caused cell death.\nThe medium for SNB-19 cells is composed of RPMI 1640 (ATCC, Cat.# 30-2001), 10% fetal bovine serum (FBS) (GE healthcare Life Sciences, Cat.# SH30071.03), and 1% Pen/Strep (Gibco, Cat.# 15140-122). A Caspase-Glo 3/7 assay kit (catalog number G8092; Promega, Madison, WI) was used to detect caspase-3 activity induced by Zika virus infection in human cells. The reagent mixture was reconstituted as described in the protocol from the manufacturer. Polystyrene tissue culture treated and PDL coated white plates were obtained from Greiner Bio-One (Monroe, NC). Cells were seeded in 384- or 1536-well assay plates and cultured at 37 C with 5% CO2 for 16 to 20 hours. The typical cell seeding density in the 1536-well plate assay is 250 cells/well in 3ul medium for SNB-19 cells in tissue culture treated plates. Compounds were added to cells and incubated for one hour before addition of ZIKV solution to cells (2 FFU/cell). After incubation at 37 C with 5% CO2 for 6 hours, the reagent mixture of Caspase-Glo 3/7 assay kit was added to each well, followed by incubation at room temperature for 30 minutes. The luminescence intensity of the assay plates was measured using a ViewLux plate reader (PerkinElmer). Data were normalized by using the cell-containing wells without ZIKV as a negative control (0% induction of caspase 3/7 activity) and wells containing ZIKV infected cells (Caspase-3 activity induced) as a positive control (100% induction of caspase 3 activity). The percentage inhibitions of the increased Caspase-3 activity by small molecule inhibitors were then calculated.", "values": [
      {"molecule": "C[C@]12CCC(=O)C=C1[C@@H]1CC1[C@H]1[C@H]3[C@@H]4C[C@H]4[C@@]4(CCC(=O)O4)[C@@]3(C)CC[C@H]12", "note": "(stereo not given in full)", "activity change, negative = inhibition": "-8.45% (inactive)"},
      {"molecule": "OCc1ccccc1O[C@@H]1O[C@H](CO)[C@H](O)[C@H](O)[C@H]1O", "activity change, negative = inhibition": "6.67% (inactive)"},
      {"molecule": "CC(=O)OCC(=O)[C@@]1(O)CC[C@H]2[C@@H]3CCC4=CC(=O)CC[C@]4(C)[C@@H]3C(=O)C[C@@]21C", "activity change, negative = inhibition": "41% (inactive)"},
      {"molecule": "CN(C)CC[C@H](c1ccc(Cl)cc1)c1ccccn1", "activity change, negative = inhibition": "-24.5% (inactive)"},
      {"molecule": "CN[C@@H]1C[C@H]2O[C@@](C)([C@H]1OC)n1c3ccccc3c3c4c(c5c6ccccc6n2c5c31)C(=O)N[C@H]4O", "activity change, negative = inhibition": "-0.691% (inactive)"},
      {"molecule": "CCN(C(=O)c1c(O)c2c(Cl)cccc2n(C)c1=O)c1ccccc1", "activity change, negative = inhibition": "18% (inactive)"},
      {"molecule": "CN(C)c1ccc2cc(C(=O)N[C@@H](CCCN=C(N)CCl)C(=O)NCc3ccccc3)ccc2c1", "activity change, negative = inhibition": "-28.4% (inactive)"},
      {"molecule": "C=CC[C@@H]1C=C(C)C[C@H](C)C[C@H](OC)[C@H]2O[C@@](O)(C(=O)C(=O)N3CCCC[C@H]3C(=O)O[C@H](C(C)=C[C@@H]3CC[C@H](O)[C@H](OC)C3)[C@@H](C)[C@@H](O)CC1=O)[C@@H](C)C[C@@H]2OC", "activity change, negative = inhibition": "15.6% (inactive)"},
      {"molecule": "CC(=O)O[C@@]12CO[C@H]1C[C@H](O)[C@@]1(C)C(=O)[C@H](O)C3=C(C)[C@@H](OC(=O)C(O)[C@@H](NC(=O)OC(C)(C)C)c4ccccc4)C[C@@](O)([C@@H](OC(=O)c4ccccc4)[C@@H]21)C3(C)C", "note": "(stereo not given in full)", "activity change, negative = inhibition": "37.6% (inactive)"},
      {"molecule": "N#CNC(=NCCCCCCOc1ccc(Cl)cc1)Nc1ccncc1", "activity change, negative = inhibition": "-3.34% (inactive)"},
      {"molecule": "Nc1nc(=O)n([C@H]2CSC(CO)O2)cc1F", "note": "(stereo not given in full)", "activity change, negative = inhibition": "-2.91% (inactive)"},
      {"molecule": "C[C@H](NC(=O)[C@@H](O)c1cc(F)cc(F)c1)C(=O)N[C@@H]1C(=O)N(C)c2ccccc2-c2ccccc21", "activity change, negative = inhibition": "5.66% (inactive)"},
      {"molecule": "O=C(CN1C(=O)C2(CCCC2)NC[C@H]1c1cc(F)cc(F)c1)Nc1ccc2c(c1)C[C@@]1(C2)C(=O)Nc2ncccc21", "activity change, negative = inhibition": "17.6% (inactive)"},
      {"molecule": "CCNC(=O)c1cc2c(-c3cc(OCCN4CCCC4)c(Cl)cc3Cl)nc(N)nc2s1", "activity change, negative = inhibition": "-3.6% (inactive)"},
      {"molecule": "Cc1ccc2nc(NCCN)c3ncc(C)n3c2c1", "activity change, negative = inhibition": "86.5% (inactive)"},
      {"molecule": "O=C(CCCCCCC(=O)Nc1cccnc1)NO", "activity change, negative = inhibition": "40.9% (inactive)"},
      {"molecule": "CC(C)C[C@@H](C=O)NC(=O)[C@H](CC(C)C)NC(=O)[C@H](CC(C)C)NC(=O)OCc1ccccc1", "note": "(Cbz-Leu-Leu-Leu-aldehyde)", "activity change, negative = inhibition": "88.6% (inactive)"},
      {"molecule": "Cn1cc(-c2cnn3c(N)c(Br)c([C@H]4CCCNC4)nc23)cn1", "activity change, negative = inhibition": "26.7% (inactive)"},
      {"molecule": "CN(N=O)C(=O)N[C@H]1C(O)OC(CO)[C@@H](O)[C@H]1O", "note": "(stereo not given in full)", "activity change, negative = inhibition": "3.9% (inactive)"},
      {"molecule": "CCC(C=C[C@@H]1OC(=O)C=C[C@H]1C)=C[C@H](C)CC=CC(C)=C[C@@H](C)C(=O)[C@@H](C)[C@H](O)[C@@H](C)CC(C)=CC(=O)O", "activity change, negative = inhibition": "5.61% [at 1.73 µM] (inactive)"},
      {"molecule": "COc1cc(C=CC(=O)CC(=O)C=Cc2ccc(O)c(OC)c2)ccc1O", "activity change, negative = inhibition": "64.3% [at 92.8 µM] (inactive)"},
      {"molecule": "CCCNC(=O)[C@H]1O[C@H]1C(=O)N[C@H](C(=O)N1CCC[C@@H]1C(=O)OC)C(C)CC", "note": "(stereo not given in full)", "activity change, negative = inhibition": "0.0169% (inactive)"},
      {"molecule": "COc1cc(C(C)C)c(Oc2cnc(NC(CO)CO)nc2N)cc1I", "activity change, negative = inhibition": "55.3% (inactive)"},
      {"molecule": "NC1=N[C@H]2[C@H](CS[C@H]2CCCCC(=O)O)N1", "activity change, negative = inhibition": "6.31% [at 20.5 µM] (inactive)"},
      {"molecule": "CC(=O)C1=C(O)C=C2Oc3c(C(C)=O)c(O)c(C)c(O)c3C2(C)C1=O", "note": "(stereo not given)", "activity change, negative = inhibition": "8.46% (inactive)"},
      {"molecule": "CC(=O)O[C@H]1C[C@@H]2CC[C@H]3[C@H]4C[C@H]([N+]5(C)CCCCC5)[C@@H](OC(C)=O)[C@@]4(C)CC[C@@H]3[C@@]2(C)C[C@H]1[N+]1(C)CCCCC1", "activity change, negative = inhibition": "39.7% (inactive)"},
      {"molecule": "COC1=C2C[C@@H](C)C[C@H](OC)[C@@H](O)[C@@H](C)C=C(C)[C@H](OC(N)=O)[C@@H](OC)C=CC=C(C)C(=O)NC(=CC1=O)C2=O", "activity change, negative = inhibition": "-3.23% (inactive)"},
      {"molecule": "CC(C=CC=C(C)C=CC1=C(C)CCCC1(C)C)=CC=CC=C(C)C=CC=C(C)C=CC1=C(C)CCCC1(C)C", "activity change, negative = inhibition": "46.5% (inactive)"},
      {"molecule": "CCc1c(O)cc(O)c(C(=O)c2ccc(OCCN3CCOCC3)c(OC)c2)c1CC(=O)N(CCOC)CCOC", "activity change, negative = inhibition": "1.82% (inactive)"},
      {"molecule": "O=C1NC(=O)C(=Cc2ccc3nccc(-c4ccncc4)c3c2)S1", "activity change, negative = inhibition": "73.4% (inactive)"},
      {"molecule": "C[C@H](NC(=O)Cc1cc(F)cc(F)c1)C(=O)N[C@H](C(=O)OC(C)(C)C)c1ccccc1", "activity change, negative = inhibition": "0.918% (inactive)"},
      {"molecule": "C#C[C@]1(O)CC[C@@H]2[C@@H]3CCc4cc(O)ccc4[C@H]3CC[C@@]21C", "activity change, negative = inhibition": "27% (inactive)"},
      {"molecule": "C#CCC(Cc1cnc2nc(N)nc(N)c2n1)c1ccc(C(=O)N[C@@H](CCC(=O)O)C(=O)O)cc1", "note": "(stereo not given in full)", "activity change, negative = inhibition": "26.2% (inactive)"},
      {"molecule": "OCCN1C[C@H](O)[C@@H](O)[C@H](O)[C@@H]1CO", "activity change, negative = inhibition": "4.9% (inactive)"},
      {"molecule": "c1cc(CN2CCCNCCNCCCNCC2)ccc1CN1CCCNCCNCCCNCC1", "activity change, negative = inhibition": "1.14% (inactive)"},
      {"molecule": "COc1ccc(C=Cc2cc(OC)c(OC)c(OC)c2)cc1NC(=O)[C@H](N)CO", "activity change, negative = inhibition": "-9.27% (inactive)"},
      {"molecule": "C[C@@H](Cc1cc2c(c(C(N)=O)c1)N(CCCO)CC2)NCCOc1ccccc1OCC(F)(F)F", "activity change, negative = inhibition": "21.1% (inactive)"},
      {"molecule": "C[C@H](CCC(=O)O)[C@H]1CCC2C3C[C@H](O)[C@@H]4C[C@H](O)CC[C@]4(C)C3CC[C@@]21C", "note": "(stereo not given in full)", "activity change, negative = inhibition": "-1.5% (inactive)"},
      {"molecule": "O=C(C=Cc1ccc(CN(CCO)CCc2c[nH]c3ccccc23)cc1)NO", "activity change, negative = inhibition": "31.2% (inactive)"},
      {"molecule": "N#CC(=C(O)c1ccc(Cl)cc1Cl)c1nc2cc(Cl)ccc2c(=O)[nH]1", "activity change, negative = inhibition": "-21.9% (inactive)"}
    ]}
  ]
}
